According to PubChem BioAssay (EPA / NIEHS):
Records with an inconclusive call do not appear. Calls of active or inactive are those of the source. How the source made its calls: active means hit-call score of the fitted dose curve at least 0.9, where 1 is the maximum; inconclusive means response in the unintended direction; inactive means score below 0.9.

Target: human Protein Tyrosine Phosphatase Non-receptor Type 9 (PTPN9), PTPN9 (gene 5780) (UniProt P43378)
Assay: NVS_ENZ_hPTPN9: NovaScreen (NVS) Enzymatic Assay for human Protein Tyrosine Phosphatase Non-receptor Type 9 (PTPN9) (AID 2283209)
Protocol: NVS_ENZ_hPTPN9 is a biochemical, single-readout assay that uses extracted gene-proteins from SF9 in a cell-free assay. Measurements were taken 1.33 hours after chemical dosing in a 384-well plate.NVS_ENZ_hPTPN9 is one of one assay component(s) measured or calculated from the NVS_ENZ_hPTPN9 assay. It is designed to make measurements of enzyme activity, a form of enzyme reporter, as detected with fluorescence intensity signals by Fluorescence and electrophoretic mobility shift technology.Data from the assay component NVS_ENZ_hPTPN9 was analyzed into 1 assay endpoint. This assay endpoint, NVS_ENZ_hPTPN9, was analyzed in the positive analysis fitting direction relative to DMSO as the negative control and baseline of activity. Using a type of enzyme reporter, loss-of-signal activity can be used to understand changes in the enzymatic activity as they relate to the gene PTPN9. Furthermore, this assay endpoint can be referred to as a primary readout, because this assay has produced multiple assay endpoints where this one serves a enzymatic activity function. To generalize the intended target to other relatable targets, this assay endpoint is annotated to the phosphatase intended target family, where the subfamily is non-receptor tyrosine phosphatase.
Binding assays used specific radioligands (tritiated, iodinated) with non-radioactive competitive displacement ligands in agonist or antagonist protocols (as indicated) and various reference compounds and inhibitors to titrate specific binding to receptors and transporters. Most enzyme assays (CYPs, kinases, phosphatases, proteases, HDACs) used recombinant protein and specific substrates (fluorescence mostly, some colorimetric and radioactive) and inhibitors, followed by a biochemical separation of substrate and product. All assays for the biochemical HTS were initially run in duplicate at a single concentration (10 uM for CYP450 assays and 25 uM for all others). […]

Sequence of human Protein Tyrosine Phosphatase Non-receptor Type 9 (PTPN9), PTPN9 (gene 5780) (P43378 whole entry, looked up): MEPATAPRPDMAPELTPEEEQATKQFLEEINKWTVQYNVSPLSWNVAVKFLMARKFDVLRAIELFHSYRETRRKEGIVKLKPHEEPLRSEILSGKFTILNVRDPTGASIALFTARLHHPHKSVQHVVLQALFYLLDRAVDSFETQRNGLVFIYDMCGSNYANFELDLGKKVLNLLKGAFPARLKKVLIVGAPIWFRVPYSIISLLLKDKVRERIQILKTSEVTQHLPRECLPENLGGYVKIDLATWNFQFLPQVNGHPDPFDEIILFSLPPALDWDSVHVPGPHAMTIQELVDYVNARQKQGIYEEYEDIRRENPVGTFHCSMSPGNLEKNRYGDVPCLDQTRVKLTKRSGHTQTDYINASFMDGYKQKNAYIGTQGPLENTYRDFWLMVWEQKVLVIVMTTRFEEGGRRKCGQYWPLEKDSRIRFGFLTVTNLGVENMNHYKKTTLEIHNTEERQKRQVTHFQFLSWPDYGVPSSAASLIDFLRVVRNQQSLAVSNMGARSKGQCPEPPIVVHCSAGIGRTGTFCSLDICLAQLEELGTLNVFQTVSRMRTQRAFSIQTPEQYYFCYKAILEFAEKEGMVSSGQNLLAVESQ

Compound	outcome	AC50
OCC1CO1 (stereo not drawn)	inactive	–
CCC(C)(C)c1ccc(O)cc1	–	42.1 µM (active)
CN(C)C(=O)Cl	–	41.7 µM (active)

Target: human Protein Tyrosine Phosphatase Non-receptor Type 6 (PTPN6), PTPN6 (gene 5777) (UniProt P29350)
Sequence (P29350 whole entry, looked up): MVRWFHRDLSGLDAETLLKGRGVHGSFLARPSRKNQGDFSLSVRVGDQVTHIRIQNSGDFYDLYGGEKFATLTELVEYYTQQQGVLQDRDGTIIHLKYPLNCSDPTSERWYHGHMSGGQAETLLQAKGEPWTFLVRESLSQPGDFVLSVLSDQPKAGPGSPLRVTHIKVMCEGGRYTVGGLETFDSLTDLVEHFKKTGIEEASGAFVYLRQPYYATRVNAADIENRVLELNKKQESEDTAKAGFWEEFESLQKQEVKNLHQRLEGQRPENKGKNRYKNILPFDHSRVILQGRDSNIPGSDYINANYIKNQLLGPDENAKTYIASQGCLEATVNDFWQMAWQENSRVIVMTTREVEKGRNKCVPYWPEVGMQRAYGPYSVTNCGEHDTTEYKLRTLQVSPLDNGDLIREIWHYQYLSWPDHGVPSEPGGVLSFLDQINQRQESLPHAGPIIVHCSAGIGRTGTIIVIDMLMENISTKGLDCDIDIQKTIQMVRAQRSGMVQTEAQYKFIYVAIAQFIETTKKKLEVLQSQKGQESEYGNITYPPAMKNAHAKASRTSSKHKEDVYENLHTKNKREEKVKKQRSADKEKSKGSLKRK
Assay: NVS_ENZ_hPTPN6: NovaScreen (NVS) Enzymatic Assay for human Protein Tyrosine Phosphatase Non-receptor Type 6 (PTPN6) (AID 2283210)
Method in brief: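 Cell-free assay with recombinant PTPN6 expressed in SF9 cells, fluorescent substrate, product separated from substrate by electrophoretic mobility shift; read 1.33 hours after dosing. Primary screen in duplicate at 25 uM, actives retested in concentration series; DMSO baseline.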

Compound	outcome
[N-]=[N+]=[N-]	inactive
O=C(O)C1C(C(=O)O)C2(Cl)C(Cl)=C(Cl)C1(Cl)C2(Cl)Cl (stereo not drawn)	inactive
ClC(Cl)c1ccccc1	inactive
c1nc[nH]n1	inactive
CN(C)C(=O)Cl	inactive
CC(C)(C)OOC(C)(C)C	inactive
CCOS(=O)(=O)OCC	inactive

Target: human Protein Tyrosine Phosphatase Receptor Type C (PTPRC), PTPRC (gene 5788) (UniProt P08575)
Sequence (P08575 whole entry, looked up): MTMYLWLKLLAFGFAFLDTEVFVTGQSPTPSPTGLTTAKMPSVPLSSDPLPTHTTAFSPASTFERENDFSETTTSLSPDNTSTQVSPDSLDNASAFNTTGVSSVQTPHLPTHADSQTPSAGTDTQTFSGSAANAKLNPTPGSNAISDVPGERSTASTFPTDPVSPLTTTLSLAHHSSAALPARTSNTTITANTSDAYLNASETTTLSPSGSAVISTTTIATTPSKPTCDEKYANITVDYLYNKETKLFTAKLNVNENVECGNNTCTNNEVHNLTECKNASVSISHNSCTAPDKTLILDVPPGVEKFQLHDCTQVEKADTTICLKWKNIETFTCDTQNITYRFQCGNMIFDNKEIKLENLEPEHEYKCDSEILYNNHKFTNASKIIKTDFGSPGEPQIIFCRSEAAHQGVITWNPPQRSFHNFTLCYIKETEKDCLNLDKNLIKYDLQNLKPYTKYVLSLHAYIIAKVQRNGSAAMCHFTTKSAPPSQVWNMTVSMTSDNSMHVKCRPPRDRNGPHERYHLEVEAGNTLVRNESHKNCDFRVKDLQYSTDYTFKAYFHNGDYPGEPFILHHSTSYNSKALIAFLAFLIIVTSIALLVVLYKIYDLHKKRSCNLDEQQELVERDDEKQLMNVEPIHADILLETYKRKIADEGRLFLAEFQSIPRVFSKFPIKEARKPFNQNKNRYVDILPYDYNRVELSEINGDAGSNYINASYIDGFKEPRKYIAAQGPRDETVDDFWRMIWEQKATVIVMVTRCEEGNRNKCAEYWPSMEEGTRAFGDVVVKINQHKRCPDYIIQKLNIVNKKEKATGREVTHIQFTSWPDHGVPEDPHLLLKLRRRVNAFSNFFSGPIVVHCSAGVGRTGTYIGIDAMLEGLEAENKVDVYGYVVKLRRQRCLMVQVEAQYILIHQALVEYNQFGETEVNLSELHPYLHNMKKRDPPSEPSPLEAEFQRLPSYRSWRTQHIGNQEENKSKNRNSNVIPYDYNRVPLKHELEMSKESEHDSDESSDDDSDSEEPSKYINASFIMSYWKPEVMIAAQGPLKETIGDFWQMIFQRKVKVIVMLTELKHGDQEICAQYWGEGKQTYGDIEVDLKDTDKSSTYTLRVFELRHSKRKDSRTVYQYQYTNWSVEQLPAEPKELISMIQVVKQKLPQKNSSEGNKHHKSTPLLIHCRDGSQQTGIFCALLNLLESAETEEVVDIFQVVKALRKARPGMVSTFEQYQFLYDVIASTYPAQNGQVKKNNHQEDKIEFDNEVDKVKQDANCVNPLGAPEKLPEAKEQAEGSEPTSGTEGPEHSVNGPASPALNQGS
Assay: NVS_ENZ_hPTPRC: NovaScreen (NVS) Enzymatic Assay for human Protein Tyrosine Phosphatase Receptor Type C (PTPRC) (AID 2283212)
Method in brief: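 Yeast-extracted human PTPRC used in a cell-free colorimetric enzyme activity read-out, 1 h after dosing. Primary screen in duplicate at 25 uM; actives rerun in concentration-response up to 50 uM, DMSO as baseline.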

Compound	outcome	AC50
O=P1(N(CCCl)CCCl)NCCCO1 (stereo not drawn)	inactive	–
CCCCN(CCCC)SN(C)C(=O)Oc1cccc2c1OC(C)(C)C2	–	7.97 µM (active)
Cc1ccc(O)cc1C	inactive	–
Nc1ccc2ccccc2c1	–	12.3 µM (active)
Cc1ccc(N)cc1N	–	32.2 µM (active)

Target: human Rho Associated Coiled-coil Containing Protein Kinase 1 (ROCK1), ROCK1 (gene 6093) (UniProt Q13464)
Sequence (Q13464 whole entry, looked up): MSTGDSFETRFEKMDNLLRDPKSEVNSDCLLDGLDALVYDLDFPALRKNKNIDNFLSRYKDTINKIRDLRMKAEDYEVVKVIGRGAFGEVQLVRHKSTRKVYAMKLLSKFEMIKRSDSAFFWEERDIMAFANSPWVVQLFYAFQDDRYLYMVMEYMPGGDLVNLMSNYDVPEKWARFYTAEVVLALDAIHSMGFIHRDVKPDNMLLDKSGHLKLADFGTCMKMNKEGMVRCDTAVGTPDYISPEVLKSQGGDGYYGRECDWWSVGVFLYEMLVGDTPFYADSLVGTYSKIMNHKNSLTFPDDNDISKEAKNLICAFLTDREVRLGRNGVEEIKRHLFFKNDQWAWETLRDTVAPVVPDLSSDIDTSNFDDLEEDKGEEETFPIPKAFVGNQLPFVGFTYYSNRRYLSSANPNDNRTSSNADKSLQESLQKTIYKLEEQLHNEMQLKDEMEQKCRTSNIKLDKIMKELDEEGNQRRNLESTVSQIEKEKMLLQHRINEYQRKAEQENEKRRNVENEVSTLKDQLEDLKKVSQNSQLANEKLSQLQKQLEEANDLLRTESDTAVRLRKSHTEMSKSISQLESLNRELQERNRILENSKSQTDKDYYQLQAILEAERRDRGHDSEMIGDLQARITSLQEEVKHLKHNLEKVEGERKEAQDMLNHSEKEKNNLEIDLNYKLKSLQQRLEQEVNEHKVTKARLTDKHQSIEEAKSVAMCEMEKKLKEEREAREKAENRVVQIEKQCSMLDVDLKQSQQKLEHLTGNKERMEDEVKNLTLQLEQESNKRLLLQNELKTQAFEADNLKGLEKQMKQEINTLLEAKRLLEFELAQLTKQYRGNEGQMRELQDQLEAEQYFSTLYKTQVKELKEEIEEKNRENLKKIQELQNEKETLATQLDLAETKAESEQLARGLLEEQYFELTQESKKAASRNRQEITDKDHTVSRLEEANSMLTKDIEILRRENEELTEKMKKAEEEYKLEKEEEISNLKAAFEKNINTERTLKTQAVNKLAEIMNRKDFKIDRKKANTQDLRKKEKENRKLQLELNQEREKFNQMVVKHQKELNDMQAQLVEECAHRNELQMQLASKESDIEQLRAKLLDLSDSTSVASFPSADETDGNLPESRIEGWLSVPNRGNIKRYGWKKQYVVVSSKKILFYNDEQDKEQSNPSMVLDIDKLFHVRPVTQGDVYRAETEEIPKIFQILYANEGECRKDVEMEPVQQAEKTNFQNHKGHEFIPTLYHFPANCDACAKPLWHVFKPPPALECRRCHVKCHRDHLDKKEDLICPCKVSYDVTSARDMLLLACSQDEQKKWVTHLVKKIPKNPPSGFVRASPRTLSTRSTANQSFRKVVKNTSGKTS
Assay: NVS_ENZ_hROCK1: NovaScreen (NVS) Enzymatic Assay for human Rho Associated Coiled-coil Containing Protein Kinase 1 (ROCK1) (AID 2283214)
Method in brief: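 Cell-free recombinant human ROCK1 activity assay; fluorescent substrate and product separated by electrophoretic mobility shift, read 1 h after dosing. Screened in duplicate at 25 uM; loss of signal versus DMSO baseline scored as inhibition.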

Compound	outcome
CCOc1ccc(C(C)(C)COCc2cccc(Oc3ccccc3)c2)cc1	inactive
O=P(Oc1ccccc1)(Oc1ccccc1)Oc1ccccc1	inactive
Cc1ccc([N+](=O)[O-])cc1C	inactive
